From PubChem BioAssay AID1835 (Johns Hopkins Ion Channel Center, 2009) come the findings set out here.

About 750 (31%) of roughly 2,400 compounds were called active. The list shows a part of the results. Values without a mark were called inactive.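 How the source made its calls: active means median signal gain over dofetilide-blocked control wells reaching their mean plus 3 SD, so readout 1 at least 0; inactive means the rest.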

For this test, the target named is Voltage-gated inwardly rectifying potassium channel KCNH2 (Homo sapiens) (UniProt Q12809). The test is described as follows: modulators restoring hERG flux under dofetilide – cell-based, thallium flux, duplicate retest, dofetilide IC70, confirmation (AID 1835). The settings on record: hERG cell line, FluxOR thallium flux, dofetilide-blocked; at 10 µM; stronger effect = higher value.
Sequence of Voltage-gated inwardly rectifying potassium channel KCNH2 (Homo sapiens) (Q12809 whole entry, looked up): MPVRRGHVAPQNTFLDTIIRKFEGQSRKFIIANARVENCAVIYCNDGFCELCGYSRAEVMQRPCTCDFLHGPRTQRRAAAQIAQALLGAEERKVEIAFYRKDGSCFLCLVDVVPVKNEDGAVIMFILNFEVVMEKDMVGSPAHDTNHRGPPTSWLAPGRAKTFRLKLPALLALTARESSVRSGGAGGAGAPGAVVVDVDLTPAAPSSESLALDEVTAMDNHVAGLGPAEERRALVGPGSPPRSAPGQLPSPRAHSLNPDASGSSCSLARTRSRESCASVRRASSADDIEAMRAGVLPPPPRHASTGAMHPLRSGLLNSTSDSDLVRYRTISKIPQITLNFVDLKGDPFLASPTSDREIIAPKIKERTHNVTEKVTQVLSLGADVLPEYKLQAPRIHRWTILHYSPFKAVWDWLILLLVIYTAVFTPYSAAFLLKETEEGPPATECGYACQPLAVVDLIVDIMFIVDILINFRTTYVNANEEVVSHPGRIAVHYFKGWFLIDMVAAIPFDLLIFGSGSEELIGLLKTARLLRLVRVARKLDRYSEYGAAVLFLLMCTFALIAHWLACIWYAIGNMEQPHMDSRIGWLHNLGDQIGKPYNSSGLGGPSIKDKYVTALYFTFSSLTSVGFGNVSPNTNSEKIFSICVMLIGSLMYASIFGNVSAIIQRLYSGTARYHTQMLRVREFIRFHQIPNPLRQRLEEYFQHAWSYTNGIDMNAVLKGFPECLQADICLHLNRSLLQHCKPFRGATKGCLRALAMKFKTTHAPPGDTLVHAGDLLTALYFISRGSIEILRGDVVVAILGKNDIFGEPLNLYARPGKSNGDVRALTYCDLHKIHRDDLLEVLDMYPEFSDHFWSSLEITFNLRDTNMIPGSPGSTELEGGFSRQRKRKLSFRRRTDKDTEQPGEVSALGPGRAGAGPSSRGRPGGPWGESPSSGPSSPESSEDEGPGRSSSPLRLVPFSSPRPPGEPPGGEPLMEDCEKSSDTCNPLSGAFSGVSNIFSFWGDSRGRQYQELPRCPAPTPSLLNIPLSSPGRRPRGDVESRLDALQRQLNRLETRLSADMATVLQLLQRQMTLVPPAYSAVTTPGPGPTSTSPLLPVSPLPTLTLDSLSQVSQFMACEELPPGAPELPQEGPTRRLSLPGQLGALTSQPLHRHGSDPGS
`COc1ccc(C(=O)CC(=O)C(=O)Nc2ccccc2OC)cc1`: the activity increase over dofetilide control, less the hit threshold was 2% (active).

`C/C(=N\NC(=O)c1cc2ccccc2cc1O)c1ccccn1`: the activity increase over dofetilide control, less the hit threshold was -10%.

Consider `O=C(NNC(=O)C12CC3CC(CC(O)(C3)C1)C2)c1ccccc1O`, for which the activity increase over dofetilide control, less the hit threshold is -4%.

Turning to `NC(=O)Cn1nnc(-c2ccc(CN3CCCCC3)cc2)n1`, the activity increase over dofetilide control, less the hit threshold was -23%.

`CCOc1ccccc1NC(=O)C(=O)CC(=O)c1ccc(OC)cc1`: the activity increase over dofetilide control, less the hit threshold was 16% (active).

As for `O=C(COC(=O)c1cc(Br)ccc1O)Nc1cccnc1Cl`, the activity increase over dofetilide control, less the hit threshold is -14%.

Consider `Cn1sc(NC(=O)c2cccc(Cl)c2)nc1=O`, for which the activity increase over dofetilide control, less the hit threshold is -1%.

Consider `Cc1ccc(C(=O)CC(=O)c2cccc(F)c2)c(O)c1`, for which the activity increase over dofetilide control, less the hit threshold was 1% (active).

As to `O=C(NC(=S)N1CCc2ccccc21)c1ccccc1`, the activity increase over dofetilide control, less the hit threshold was 43% (active).

Consider `COc1ccccc1C(=O)Nc1ccc(C(=O)N2CCCC2)cc1`, for which the activity increase over dofetilide control, less the hit threshold was 0%.

In the case of `CCOC(=O)CN1N=C(/C=C/c2ccc(OC)cc2)CCC1=O`, the activity increase over dofetilide control, less the hit threshold is -25%.

With `O=C1OC(/C=C/c2ccccc2)=NC/1=C/c1ccco1`, the activity increase over dofetilide control, less the hit threshold is -15%.

`Cn1nnnc1SCC(=O)NC1CCCc2ccccc21` (centres undefined): the activity increase over dofetilide control, less the hit threshold was -21%.

In the case of `Cn1c(O)c(N=Nc2nc(-c3ccccc3)cs2)c2ccccc21`, the activity increase over dofetilide control, less the hit threshold was 65% (active).

Turning to `COc1cccc(C(=O)NNC(=O)C(=O)Nc2cccc(Cl)c2C)c1`, the activity increase over dofetilide control, less the hit threshold is 50% (active).

Turning to `CN(Cc1ccccc1)C(=O)CCc1ccccc1`, the activity increase over dofetilide control, less the hit threshold was 12% (active).

As for `O=C(O)CNC(=O)c1ccc(NC(=O)/C(=C/c2ccccc2)NC(=O)c2ccco2)cc1`, the activity increase over dofetilide control, less the hit threshold was -13%.

Turning to `CCC(=O)Nc1cc(=O)[nH]c2ncnn12`, the activity increase over dofetilide control, less the hit threshold was -24%.

`O=C(COc1ccc(Br)cc1Cl)NC(=S)N1CCc2ccccc21`: the activity increase over dofetilide control, less the hit threshold was -4%.

`CC(NC(=O)c1ccc(Br)cc1)c1ccc2c(c1)CCCC2` (centres undefined): the activity increase over dofetilide control, less the hit threshold is 12% (active).

For `Cc1cc(C)cc(NC(=O)N2CCCC2C(=O)Nc2ccc(-n3cnnn3)c(C)c2)c1` (centres undefined), the activity increase over dofetilide control, less the hit threshold was -28%.

As to `CCOc1ccc(/C=C2/SC(=O)NC2=S)cc1`, the activity increase over dofetilide control, less the hit threshold is 92% (active).

As to `C=CCN(c1ccc(C(=O)NC(C)C)cc1)S(C)(=O)=O`, the activity increase over dofetilide control, less the hit threshold is -10%.

As to `COC(=O)c1ccc(NN=Nc2ccc(C)cc2)cc1`, the activity increase over dofetilide control, less the hit threshold was -6%.

On to `CCNC(=S)Nc1nc2c(cc1C(=O)OCC)CCCC2`, for which the activity increase over dofetilide control, less the hit threshold is 2% (active).

`Cc1cc(C(=O)NNC2CC(=O)N(c3ccc4ccccc4c3)C2=O)c(C)o1` (centres undefined): the activity increase over dofetilide control, less the hit threshold was -6%.

`CCOC(=O)C1=NN(C(=O)c2cccc(Br)c2)C(O)(C(C)(C)C)C1` (centres undefined): the activity increase over dofetilide control, less the hit threshold was 79% (active).

Take `CSc1nc(C)c(Cc2ccccc2)c(=O)[nH]1`: the activity increase over dofetilide control, less the hit threshold was -20%.

For `O=C(c1n[nH]c2c1CCCC2)n1ccnc1`, the activity increase over dofetilide control, less the hit threshold is -2%.

On to `Cc1cc(C)cc(N(C(=O)c2cc3ccccc3oc2=O)C2C=CS(=O)(=O)C2)c1` (centres undefined), for which the activity increase over dofetilide control, less the hit threshold is -13%.

In the case of `COc1ccc(-n2nc(C(=O)NCC(=O)NCc3ccc(F)cc3)c3ccccc3c2=O)cc1OC`, the activity increase over dofetilide control, less the hit threshold was -13%.

For the molecule `COc1ccc(CCNC(=O)CC(NS(=O)(=O)c2ccc(NC(C)=O)cc2)C(C)C)cc1OC` (centres undefined), the activity increase over dofetilide control, less the hit threshold was -8%.

`CSc1nc2c(c(=O)[nH]1)C(c1ccc(Br)cc1)CC(=O)N2` (centres undefined): the activity increase over dofetilide control, less the hit threshold was 25% (active).

On to `CCOC(=O)c1c(NC(=O)CN2CCN(C(=O)c3ccco3)CC2)sc2c1CCCC2`, for which the activity increase over dofetilide control, less the hit threshold is 7% (active).

As for `Cc1c(C#N)c(O)[nH]c(=O)c1N=Nc1ccc(Br)cc1C(=O)O`, the activity increase over dofetilide control, less the hit threshold was 46% (active).

`CC1=NN(c2ccccc2)C(=O)/C1=C/c1ccc(-c2ccc(C)c(C(=O)O)c2)o1`: the activity increase over dofetilide control, less the hit threshold was -18%.

In the case of `CC(C)C(O)(C#CCN1CCCC1)c1ccccc1` (centres undefined), the activity increase over dofetilide control, less the hit threshold is -16%.

On to `NNC(=O)CNc1ccccc1Cl`, for which the activity increase over dofetilide control, less the hit threshold was -9%.

Consider `O=C(NN1C(=O)C2C(c3ccccc3)C=CC(c3ccccc3)C2C1=O)c1cccc(Br)c1` (centres undefined), for which the activity increase over dofetilide control, less the hit threshold is -54%.

For the molecule `C/C(=N\NC(=O)c1ccc(Cl)cc1)c1ccc(Br)s1`, the activity increase over dofetilide control, less the hit threshold was -11%.

For the molecule `O=c1c2cc(Cl)ccc2nc(-c2ccccc2)n1O`, the activity increase over dofetilide control, less the hit threshold was 18% (active).

As for `O=C(NCc1cccnc1)Nc1ccc2c(c1)OCO2`, the activity increase over dofetilide control, less the hit threshold was -19%.

Regarding `CCOC(=O)c1cc2c(nc1NC(=S)NCc1ccccc1)CCCC2`, the activity increase over dofetilide control, less the hit threshold was -1%.

As to `COc1ccc(C)cc1S(=O)(=O)NC1CCCCC1`, the activity increase over dofetilide control, less the hit threshold was -5%.

As for `Cc1ccsc1CN(C(=O)c1ccc([N+](=O)[O-])cc1)C1CCS(=O)(=O)C1` (centres undefined), the activity increase over dofetilide control, less the hit threshold is -5%.

Regarding `O=C(CCC1CCCC1)NNC(=O)c1cccc(Cl)c1`, the activity increase over dofetilide control, less the hit threshold was -7%.

Turning to `CC(C)(C)c1csc(NC(=O)C2=COCCO2)n1`, the activity increase over dofetilide control, less the hit threshold is -17%.

As to `C/C(=N\Nc1nc2ccccc2nc1C)c1ccccc1O`, the activity increase over dofetilide control, less the hit threshold was 10% (active).

Take `Cc1occc1C(=O)NNC(=S)NC(=O)COc1ccc(Cl)cc1Cl`: the activity increase over dofetilide control, less the hit threshold is 100% (active).

Turning to `COC(=O)Cc1[nH]n(-c2nc3ccccc3s2)c(=O)c1C(C)=Nc1ccc(C)cc1`, the activity increase over dofetilide control, less the hit threshold was -1%.

For `CON/C=N/C(=S)Nc1ncc(C(F)(F)F)cc1Cl`, the activity increase over dofetilide control, less the hit threshold was 65% (active).

For `COc1ccc(N2CCN(C(=S)Nc3cccc(OC)c3)CC2)cc1`, the activity increase over dofetilide control, less the hit threshold was -11%.

On to `CN(C(=O)c1cnccn1)c1nnc(-c2cnccn2)s1`, for which the activity increase over dofetilide control, less the hit threshold is -15%.

For the molecule `Cc1nc2ccc(C(=O)O)cc2[nH]1`, the activity increase over dofetilide control, less the hit threshold is -12%.

Consider `CCCCN(C(=O)CNC(=O)c1cccs1)C(C(=O)NC1CCCC1)c1ccncc1` (centres undefined), for which the activity increase over dofetilide control, less the hit threshold is -6%.

Turning to `CCC1(C(=O)O)NC(c2cc(OC)ccc2O)C2C(=O)N(Cc3ccccc3)C(=O)C21` (centres undefined), the activity increase over dofetilide control, less the hit threshold was -18%.

Consider `NS(=O)(=O)c1ccc(NC(=S)NCc2cccs2)cc1`, for which the activity increase over dofetilide control, less the hit threshold is -9%.

On to `CC/C(=N\NC(=O)c1nnn(-c2nonc2N)c1-c1cccs1)c1ccccc1`, for which the activity increase over dofetilide control, less the hit threshold is -4%.

For the molecule `COc1ccc(Cn2c(O)cc(=O)[nH]c2=O)cc1`, the activity increase over dofetilide control, less the hit threshold was -9%.

In the case of `O=C(c1cncc(Br)c1)N1CCc2ccccc2C1`, the activity increase over dofetilide control, less the hit threshold was -15%.

For `Cc1ccccc1-c1nnn(CC(=O)NCc2ccc3c(c2)OCO3)n1`, the activity increase over dofetilide control, less the hit threshold was -13%.

As to `Cc1ccc(NC(=O)c2noc3c2CCC3)cc1C`, the activity increase over dofetilide control, less the hit threshold was -11%.

Regarding `O=C(Nc1ccc(N2CCOCC2)cc1)c1ccc(S(=O)(=O)N2CCCCC2)cc1`, the activity increase over dofetilide control, less the hit threshold was -10%.

Regarding `CC(NC(=S)NC1CCCCC1)c1ccccc1` (centres undefined), the activity increase over dofetilide control, less the hit threshold is -11%.
